Source: PubChem (National Center for Advancing Translational Sciences (NCATS))
An excerpt weighted towards active compounds, which were near 2.2% of everything screened.
GLP-1R inv ag: acts as inverse agonist at human GLP-1 receptor. P43220. AID 624417. hit rate 1.6% among 410,000. Potency, µM (highest dose often 38.3 µM), without a hit: top-dose activity change, negative = inhibition, actives largely listed as inhibitors. HEK293 GLP-1R CRE-luciferase, luminescence, 24 h; GLP-1R form is constitutively active; further: potency means the concentration at half of the fitted maximal effect; on the % scale 0 is the no-effect control and ±100 the full control effect; nearly all actives have a fitted effect of over 55% in size
Target sequence (P43220 whole entry, looked up): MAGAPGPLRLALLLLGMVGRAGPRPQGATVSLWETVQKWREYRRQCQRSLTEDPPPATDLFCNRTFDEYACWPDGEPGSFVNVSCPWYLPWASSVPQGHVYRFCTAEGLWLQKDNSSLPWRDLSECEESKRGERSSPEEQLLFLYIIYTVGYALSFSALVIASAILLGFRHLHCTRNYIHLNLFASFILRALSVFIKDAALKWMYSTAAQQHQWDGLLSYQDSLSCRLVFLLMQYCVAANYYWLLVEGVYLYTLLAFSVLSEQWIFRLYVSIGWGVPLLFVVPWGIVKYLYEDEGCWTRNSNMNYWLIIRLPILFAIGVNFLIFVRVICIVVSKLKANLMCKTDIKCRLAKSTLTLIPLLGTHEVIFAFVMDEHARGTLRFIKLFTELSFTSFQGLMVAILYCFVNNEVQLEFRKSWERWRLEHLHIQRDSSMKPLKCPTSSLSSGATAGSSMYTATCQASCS
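qHTS in 1536-well format: reporter HEK293 cells expressing constitutive GLP-1R activity in DMEM + 10% Nu serum, 24 hr with compounds at 37 deg C, luminescence read after 12 min with detection reagent.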
GLP1R cytotox: cytotoxicity in counter-screen for GLP-1R inverse agonists. Potency, µM (series often up to 38.3 µM), inactives show top-dose activity change, negative = inhibition, most hits filed as inhibitors. AID 624418. hit rate 0.13% among 410,000. HEK293 cAMP-luciferase reporter cells, luminescence, 24 h;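 further: loss of luciferase light is scored as toxicity; potency means the concentration at half of the fitted maximal effect; on the % scale 0 is the no-effect control and ±100 the full control effect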
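MLSMR compounds, 24 hr on cells at 37 deg C/5% CO2; luminescence after luciferase reagent (12 min RT). Inhibition counted as the undesired cytotoxic outcome.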
CCT modulator: cytosolic chaperonin activity modulation; purified chaperonin ATPase assay, HTRF ADP detection, 30 min; activity change, % (test concentration not listed), hits read low; hit rate 0.3% among 360,000; AID 651819; in the data active means activity change below about -30%; further: on the % scale 0 is the no-effect control and ±100 the full control effect
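First, chaperonin was dispensed at 40 nM or 20 nM final depending on batch activity. Next, compounds were pinned at 76 uM and ATP added at 10 uM. After 30 min at 37 °C, ADP detection reagents ran 30 min at ambient temperature.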
GLP1R ag: activates the human GLP-1 receptor; P43220; HEK293 GLP-1R CRE-luciferase, luminescence, 4-6 h; cells express a hypersensitive GLP-1R form; Potency, µM (top dose mostly 45.6 µM), without a hit: top-dose activation, hits mostly activators; hit rate 0.007% among 380,000; AID 624172; further: potency means the concentration at half of the fitted maximal effect; % of control where 0% means no effect
uPA surface inh: cell surface uPA generation inhibition; cell surface uPA generation assay, qHTS; hit rate 0.31% among 330,000; Potency, µM (top dose mostly 38.3 µM), without a hit: at the highest dose activity change, negative = inhibition, hits mostly inhibitors; AID 540303; active means well fitted inhibition curve with a large enough effect; inconclusive means small, poorly fitted or top-dose-only effect; inactive means no such curve, though single readings can be large or run the other way; tested in mouse RAW 264.7 cells; further: potency means the concentration at half of the fitted maximal effect; on the % scale 0 is the no-effect control and ±100 the full control effect; nearly all actives have a fitted effect of over 55% in size
Mm-Cpn inhibitor: M. maripaludis TRiC chaperonin inhibition; purified Mm-Cpn ATPase, ADP Transcreener TR-FRET; AID 504842; hit rate 0.031% among 330,000; Potency, µM (series often up to 76.9 µM), for the others: at the highest dose activity, negative = inhibition, usual class: inhibitors; further: potency means the concentration at half of the fitted maximal effect; on the % scale 0 is the no-effect control and ±100 the full control effect; nearly all actives have a fitted effect of over 80% in size
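Inhibition of chaperonin ATP hydrolysis is measured as reduced ADP production, detected by competitive TR-FRET in which signal falls with ADP. Final enzyme 25 nM and ATP 10 uM, reacted 30 min at 37°C.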
* hit, by the source's call; ? = inconclusive; . = not tested or not shown. Unless noted, the call rests on the fitted dose curve; in most records, active means well fitted curve in the direction sought with a large enough effect; inconclusive means small, poorly fitted or top-dose-only effect, or another doubt; inactive means no such curve, though single readings can be large; an effect the other way counts as inactive or inconclusive.

SMILES	GLP-1R inv ag	GLP1R cytotox	CCT modulator	GLP1R ag	uPA surface inh	Mm-Cpn inhibitor
COc1cc(NC(=O)CSc2cc(=O)n(C)c3ccccc23)cc(OC)c1OC	12.0%	7.1%	.	.	.	.
CCCCN(c1ccccc1)c1ncnc2c1cnn2-c1ccc(Cl)cc1	?	0.6%	.	.	.	.
N/C(=N\OC(=O)c1cccc(Br)c1)c1ccccn1	6.31µM*	-12.3%	-4.0	-0.5%	?	0.4%
COc1ccc(NC(=O)CC2C(=O)N(c3ccccc3)C(=O)N2CCc2sccc2C)cc1 (centres undefined)	-23.9%	-24.8%	.	.	.	.
CCOc1ccccc1CNC(=O)c1ccc(CS(=O)Cc2cccc(Cl)c2)o1 (centres undefined)	?	-8.3%	.	.	.	.
CN1CCN(S(=O)(=O)c2ccc(N(C)Cc3ccc(OC(F)F)cc3)c([N+](=O)[O-])c2)CC1	10µM*	-23.8%	1.6	-1.2%	-23.0%	0.0%
Cc1ccc(-c2c3c(=O)n(C)c(=O)n(C)c3c3n2-c2ccccc2NC3c2ccc(C)cc2O)cc1 (centres undefined)	10µM*	-13.8%	.	.	.	.
CCOc1ccc(CCN2C(=S)N([C@@H](CC(C)C)CN3CCCC3CN3C(=S)NC[C@@H]3Cc3ccc(O)cc3)C[C@@H]2Cc2ccc(O)cc2)cc1 (some centres undefined)	?	-21.0%	-0.2	-1.0%	?	.
CCN(CC)C(C(=O)Nc1ccc(C(C)C)cc1)c1ccc2c(c1)OCO2 (centres undefined)	7.08µM*	?	-0.7	-0.3%	-2.1%	-0.9%
COc1ccc2c(=O)c(-c3ccc(C)cc3)c(-c3ccccc3)oc2c1	7.94µM*	4.0%	-0.6	-2.6%	7.9%	-4.6%
CCN(CC)CCOC(=O)c1ccc(NC(=O)c2cc3c(=O)n(CC)c4ccccc4c3s2)cc1	17.2%	7.9%	.	2.3%	.	.
Cc1ccc(-n2ncc3c(N4CCCCC4)ncnc32)cc1Cl	0.794µM*	2.3%	.	.	.	.
Cc1cccc(-c2nc(CCNC(=O)c3ccccc3Br)cs2)c1	-23.4%	2.2%	.	.	.	.
CCOC(=O)c1c(CC(C)C)csc1NC(C)=O	?	-12.8%	-1.9	16.2%	3.7%	-0.3%
CNC(=O)c1ccsc1NC(=O)c1ccc(S(=O)(=O)N2CCCc3ccccc32)cc1	?	1.3%	-0.3	5.8%	?	28.2µM*
OCCNc1nc(Nc2ccccc2)nc2ccccc12	7.08µM*	7.9%	-0.5	1.3%	-6.9%	-1.2%
O=c1[nH]c(/C=C\c2ccc(O)c(O)c2)nc(O)c1[N+](=O)[O-]	-11.4%	11.2µM*	-0.2	2.5%	3.0%	-7.1%
c1ccc(-c2noc(-c3cccnc3NCc3ccco3)n2)cc1	67.7%	8.3%	.	.	.	.
COc1cc(-c2nc(-c3ccccc3)c(-c3ccc(Br)cc3)[nH]2)cc(OC)c1O	11.2µM*	-13.1%	.	.	.	.
FC(F)(F)c1ccccc1NC(=S)N1CCN(c2ccccn2)CC1	?	-40.5%	-0.2	-2.8%	?	-0.7%
Cc1cc(NC(=O)CC(CN(C)S(=O)(=O)c2ccccc2)c2ccccc2)no1 (centres undefined)	10µM*	-5.4%	2.2	-7.4%	?	1.8%
CCN(CC)S(=O)(=O)c1cccc(C(=O)Nc2nc3cc4c(cc3s2)OCCO4)c1	11.2µM*	-29.1%	-5.1	-9.9%	-8.8%	-10.8%
COc1cc(O)ccc1-c1nc2cc(C)ccn2c1Nc1ccccc1C	10µM*	-27.0%	.	.	.	.
C(=N\N1CCN(C2c3ccccc3-c3ccccc32)CC1)/c1ccccn1	-12.9%	16.2%	-2.9	-13.1%	-1.2%	1.9%
Cc1cccc(CSc2cn(CC(=O)N3CCCC3)c3ccccc23)c1	?	0.4%	.	.	.	.
SMILES	GLP-1R inv ag	GLP1R cytotox	CCT modulator	GLP1R ag	uPA surface inh	Mm-Cpn inhibitor
CCc1ccc(CNC(=O)Cn2ccc3cc(S(=O)(=O)N4CCCCCC4)ccc32)cc1	?	-3.5%	.	.	.	.
Cc1nn(-c2ccccc2)c(C)c1C(=O)NCc1ccc(F)cc1	1.4%	-12.0%	0.3	-0.3%	6.9%	-4.1%
Cc1cccc(C)c1OCC(=O)OC/C(O)=C(\C#N)c1nc2ccccc2[nH]1	?	?	-1.8	-29.4%	-5.8%	-2.4%
COc1cccc(NC(=O)CN(C)C(=O)c2cc(-c3ccc(F)cc3)nc3ccccc23)c1	7.08µM*	?	-0.7	-19.7%	-22.7%	-0.4%
CC1(C)CC(=O)CC2(C1)NCC(c1ccccc1)c1c2[nH]c2ccccc12 (centres undefined)	10µM*	-11.8%	-2.9	7.9%	1.1%	0.8%
CCC(C)N=CC1=C(O)CC(c2ccccc2)CC1=O (centres undefined)	-13.3%	4.2%	0.8	-8.4%	4.8%	?
COc1ccc([C@@H]2[C@@H]3C(=O)N(C(C)(C)C)C(=O)[C@@H]3[C@]3(Cc4ccc(Cl)cc4)C(=O)N(c4ccc(Br)cc4)C(=O)N23)cc1	10µM*	-5.1%	-1.5	-0.1%	13.8%	-2.4%
Cc1cccc(NS(=O)(=O)c2cccc(C(=O)NCC3(N4CCCCC4)CCCCC3)c2)c1	?	-15.7%	-3.0	-4.1%	-4.7%	0.1%
COc1ccccc1-c1sc2ccccc2c1-c1ccc2c(c1)OCCO2	5.7%	44.2%	-6.1	5.8%	-5.4%	20µM*
CCOC(=O)Cc1csc(NC(=O)Nc2ccc(Cl)cc2)n1	11.2µM*	0.9%	-0.3	-0.9%	-7.5%	0.0%
CCOc1ccc(N2C(=O)C(CC(=O)Nc3ccc(F)cc3)N(Cc3ccccn3)C2=S)cc1 (centres undefined)	10µM*	-5.3%	0.8	12.9%	0.8%	-3.1%
O=C(CC1SC(=Nc2ccc(OC(F)F)cc2)N(CCC2=CCCCC2)C1=O)Nc1ccccc1F (centres undefined)	?	?	-0.1	-8.6%	-9.5%	2.4%
COc1ccc(S(=O)(=O)NCC(c2ccco2)N2CCN(c3ccc(F)cc3)CC2)cc1C (centres undefined)	?	-1.6%	.	.	.	.
COc1cc(C(=O)N(Cc2ccc(F)cc2)Cc2ccco2)cc(OC)c1OC	-24.4%	-10.5%	.	.	.	.
O=C(CSc1nnc(-c2ccco2)n1Cc1ccccc1)OC1CCCCC1	10µM*	-20.3%	-1.5	1.5%	-0.9%	2.4%
CC(=O)CCC(=O)O	.	.	.	-5.4%	.	.
O=C(NCc1ccc(F)cc1)C(Cc1ccccc1)n1cccc1 (centres undefined)	11.2µM*	2.2%	-0.1	3.3%	-23.6%	-0.5%
